Screening data deposited in PubChem by several laboratories.
Compounds with a hit are over-represented: about 9.3% of the library has one in this group of screens.
Htt clearance – clearance of mutant huntingtin inclusions, primary screen, imaging, HeLa Exon1htt(103Q)mCFP, confocal imaging; inhibition, % at 1.5 µM; 47,000 tested, 0.42% active; aggregate imaging; zero = plate's median compound well; AID 853, 2007;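 active = inhibition of aggregate fluorescence above about 70%, also judged a hit by eye on the cell image, limit read from the data, passing the limit was not always enough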;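 note: cells exposed to compound for three days before fixation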
NADH coupling – inhibitors of PK/LDH coupling enzymes, profiling panel, artefact control, biochemical, MLSMR library; coupled PK/LDH NADH assays, four targets; IC50, µM (titrated, usually from 10 µM); 65,000 tested, 0.02% active;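 active = single-dose screening hits from any of four coupled enzyme assays that gave an IC50 when retested across doses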;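 note: the DPM-DC format reads NADH fluorescence rather than 340 nm absorbance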
M1 agonist – M1 muscarinic receptor agonists, primary screen, CHO-M1 cells, Fluo-4 calcium, agonist mode. B-score at 10 µM. Fluo-4 calcium fluorescence; stronger effect = higher value. 64,000 tested, 3% active. AID 626, 2007;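 active = fluorescence rise, raw or as B-score row- and column-corrected plate score, outside the 99.7% band of its plate's samples, either direction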
M1 antagonist – antagonists of rat M1 muscarinic receptor; CHO-M1 cells, Fluo-4 calcium, ACh EC80 antagonist mode; stronger effect = lower value; B-score at 10 µM; 64,000 tested, 3.4% active; AID 628, 2007;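 active = calcium fluorescence response, raw or row-and-column corrected B-score, differing from the plate sample mean either way at a set confidence level, mostly lower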
Target sequence (P08482 whole entry, looked up): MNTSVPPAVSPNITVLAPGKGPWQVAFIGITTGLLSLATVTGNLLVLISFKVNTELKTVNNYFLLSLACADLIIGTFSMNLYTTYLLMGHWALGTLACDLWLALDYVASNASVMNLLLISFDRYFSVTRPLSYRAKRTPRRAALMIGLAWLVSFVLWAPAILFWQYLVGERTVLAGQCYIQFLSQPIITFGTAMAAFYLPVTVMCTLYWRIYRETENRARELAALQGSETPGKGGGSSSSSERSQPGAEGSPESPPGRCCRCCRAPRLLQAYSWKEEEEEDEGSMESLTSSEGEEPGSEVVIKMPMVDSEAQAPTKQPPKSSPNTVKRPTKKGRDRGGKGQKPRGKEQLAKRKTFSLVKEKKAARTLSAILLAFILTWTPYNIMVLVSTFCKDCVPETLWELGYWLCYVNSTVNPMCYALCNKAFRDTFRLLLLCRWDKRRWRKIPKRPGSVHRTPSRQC
Abs 340nm – compound light absorbance at 340 nm, profiling panel, artefact control, biochemical, MLSMR library, data from PS, PMK, MK assays. 65,000 tested, under 10 active. compound absorbance at 340 nm, fold over control. fold change at 10 µM;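 active = at 10 µM dose, initial 340 nm absorbance at least 2 fold that of control wells; inactive = change under 2 fold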;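 note: initial absorbance extrapolated from kinetic A340 decline of NADH oxidation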
Autofluor 339 – intrinsic fluorescence of library compounds, ex339/em460 – biochemical, MLSMR library, data from DPM-DC assay, artefact control, profiling panel; fluorescence fold increase at 10 µM; 65,000 tested, 5.5% active; compound autofluorescence, ex339/em460 nm, NADH buffer; stronger effect = higher value; 1 = no-compound wells, NADH background;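 active = at 10 µM, mean starting fluorescence two-fold or more over control wells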;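 note: signal is the first read of a kinetic run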
Each line names hits and unclear results; the compound was inactive in the other large screens.

CCOC(=O)c1c(NC(=O)COC)sc2c1CCCC2	none
CCOC(=O)C1CCN(Cc2ccc(F)cc2)CC1	none
Cc1c(Cl)ccc2c1NC(=O)C21NC(CCC(N)=O)[C@H]2C(=O)N(c3ccc(Cl)cc3)C(=O)[C@H]21 (some centres not stated)	M1 antagonist 1.8
CCc1nc2scc(-c3ccccc3)c2c(=O)n1N	none
CCn1c(COc2cccc3ccccc23)nnc1SCC(N)=O	none
O=C1C(=O)N(CCCN2CCOCC2)C(c2ccccn2)/C1=C(\O)c1ccc2c(c1)OCCO2 (configuration not stated)	none (no result: Htt clearance)
COc1ccc(-c2oc3ncnc(NCCN4CCOCC4)c3c2-c2ccc(OC)cc2)cc1	Autofluor 339 3.8
CC(OC(=O)c1snc(C(=O)NC2CCCCC2)c1N)C(=O)NC1CCCCC1 (configuration not stated)	none (no result: NADH coupling, M1 agonist, M1 antagonist, Abs 340nm, Autofluor 339)
COc1ccc(OC)c(Nc2nc(C3CC3)nc3c2nnn3Cc2ccccc2)c1	none (no result: NADH coupling, M1 agonist, M1 antagonist, Abs 340nm, Autofluor 339)
CCC(NC(=O)OC(C)(C)C)C(=O)Oc1ccc2c3c(c(=O)oc2c1)CCC3 (configuration not stated)	Autofluor 339 3.6 (no result: Htt clearance)
CCCn1c2c(c(O)c(C(=O)NC)c1=O)CCCC2	none
CC(C)OC(=O)CC(=O)CSc1nc2c(cc1C#N)CCC2	Autofluor 339 3.7
COc1cccc(-n2nnnc2SCC(=O)c2cc(OC)ccc2OC)c1	Autofluor 339 2.4 (no result: Htt clearance, M1 agonist, M1 antagonist)
O=C(NCC1COc2ccccc2O1)c1c[nH]c2ccc(S(=O)(=O)N3CCOCC3)cc2c1=O (configuration not stated)	Autofluor 339 2.8 (no result: Htt clearance)
CCOc1ccc(C2C=C(c3ccccc3)Nc3nnnn32)cc1 (configuration not stated)	none
Cc1cc2c(c(N)n1)c(=O)oc1ccccc12	Autofluor 339 3.7 (no result: Htt clearance)
O=C(CSc1ccc2nnc(-c3ccc(Cl)cc3)n2n1)N1CCN(c2ccccc2)CC1	none (no result: Htt clearance)
O=C(CC1c2ccccc2Oc2ccccc21)N1CCN(c2ccccn2)CC1	none
O=C(c1cc2c(=O)oc3ccccc3c2s1)N1CCN(c2ccccn2)CC1	none (no result: Htt clearance)
COC(=O)c1c(-c2ccccc2)csc1NC(=O)c1ccco1	Autofluor 339 4.87
CC(NC(=O)c1cc2c(=O)n(C)c3ccccc3c2n1C)c1ccc2c(c1)OCCO2 (configuration not stated)	M1 agonist 4.4 (no result: Htt clearance)
CCOC(=O)C1CCCN(C/C(O)=C(\C#N)c2nc(-c3ccccc3)cs2)C1 (configuration not stated)	M1 agonist 11
O=C(O)CCCC(=O)Nc1ccc(Br)cc1C(=O)O	none (no result: Htt clearance)
C(=C\c1ccccc1)/CN1CCN(c2ncnc3c2oc2ccccc23)CC1	M1 agonist 6.9 (no result: Htt clearance)
CCOC(=O)c1nn(-c2ccc3c(c2)OCO3)cc1O	Autofluor 339 2.1
Nc1c2c(nc3ccn(-c4ccccc4)c(=O)c13)CCCCC2	Autofluor 339 2.1
CC1Cn2c(nnc2-c2cc3ccccc3cc2O)S1 (configuration not stated)	Autofluor 339 2.9 (no result: Htt clearance)
CCC(=O)c1ccc(OCC(O)Cn2cnc3ccccc32)cc1 (configuration not stated)	none (no result: Htt clearance)
CCOC(=O)c1nn(-c2ccccc2)c(C(=O)OCC)c1N	Autofluor 339 3.8
Cc1cc(C)c(S(=O)(=O)Nc2ccc(OCC(=O)O)cc2)c(C)c1	none
CC(C)c1ccc(NC(=O)C2CC(=O)N=C(N)S2)cc1 (configuration not stated)	none
COc1cccc(-c2nnc(SCC(=O)OC(C)C)n2Cc2ccco2)c1	none (no result: Htt clearance)
O=C(Nc1ccc2c(c1)OCO2)N1CCN(S(=O)(=O)c2ccc(Cl)cc2)CC1	Htt clearance 77
COCCN(C(=O)C1CC1)c1nnc(-c2cccc(C)c2)s1	none (no result: Htt clearance)
Cc1nc2ccccc2n1CCC(=O)O	none (no result: NADH coupling, M1 agonist, M1 antagonist, Abs 340nm, Autofluor 339)
COc1ccc2c(c1)c(=O)oc1cc(OCC(=O)N3CCC(C)CC3)ccc12	Autofluor 339 3.5 (no result: Htt clearance)
COc1ccc(N=c2oc3cc(O)ccc3cc2C(=O)NCC2CCCO2)cc1 (configuration not stated)	Autofluor 339 2.9
Nc1ccc(-c2n[nH]c(=O)c3ccccc23)cc1N	none (no result: Htt clearance)
CCc1ccc(C2=Nn3c(nnc3-c3cccs3)SC2)cc1	none
CCn1ncc(C2=NOC(C(=O)Nc3c(C)nn(Cc4ccc(F)cc4)c3C)C2)c1C (configuration not stated)	M1 agonist -2.5 (no result: Htt clearance)
Cc1ccc2nc3c(cc(C(=O)NCCCn4ccnc4)n3C)c(=O)n2c1	Autofluor 339 3.9
N#Cc1nc(-c2cccs2)oc1NCC1CCCO1 (configuration not stated)	Autofluor 339 2.3 (no result: Htt clearance)
O=C(O)C1Nc2c(C(=O)N3CCOCC3)cccc2C2C=CCC12 (configuration not stated)	M1 antagonist 1.8
O=C(CSc1nnc(-c2ccccc2)n1Cc1ccco1)NCc1ccc2c(c1)OCO2	none (no result: NADH coupling, M1 agonist, M1 antagonist, Abs 340nm, Autofluor 339)
COc1ccc(N(C(=O)c2ccco2)S(=O)(=O)c2cc(OC)ccc2OC)cc1	M1 antagonist 1.9
COc1ccc2[nH]c(C(=O)O)c(CCC(=O)O)c2c1	Autofluor 339 2.5
CC1CCC2(CC1)NC(=O)N(CC(=O)NC(=O)NC1CCCC1)C2=O (configuration not stated)	none (no result: Htt clearance)
COn1c(C)c(C(C)=O)c2c3nonc3ccc21	Autofluor 339 3.02
CCOC(=O)CNc1c(-c2ccc(Cl)cc2)nc2cnccn12	Autofluor 339 4.9 (no result: Htt clearance)
Cc1cc(C2C(C#N)=C(N)SC(N)=C2C#N)c(C)s1	M1 agonist 3.3
COCCSc1ccccc1C(=O)Nc1nnc(COC)s1	none (no result: Htt clearance)
N#Cc1c(C(F)(F)F)cc(C2CC2)[nH]c1=O	Autofluor 339 2.15 (no result: Htt clearance)
CC(NC(=O)c1ccccc1O)c1ccccc1 (configuration not stated)	Autofluor 339 2.2 (no result: Htt clearance)
O=c1c2nnn(Cc3ccccc3)c2ncn1C/C=C/c1ccccc1	none (no result: Htt clearance)
CC1(C)Cc2ccccc2-c2nc(NCCCO)n(-c3ccccc3)c(=O)c21	Autofluor 339 2.1 (no result: Htt clearance)
Cc1c(C)[n+](=O)c2c(n1[O-])CCCCC2	none (no result: Htt clearance)
Nc1c(S(=O)(=O)c2cccc(Cl)c2)c2nc3ccccc3nc2n1CCN1CCOCC1	Autofluor 339 3.9
COc1ccccc1Nc1nc(N)nc(CN2CCN(c3ccccc3F)CC2)n1	none
Cc1cc(NC(=O)c2cnc3ccccn3c2=O)no1	Autofluor 339 3.73 (no result: Htt clearance)
COc1ccc(CCNC(=O)CSc2nc(O)c(C(C)C)c(=O)[nH]2)cc1OC	none (no result: NADH coupling, M1 agonist, M1 antagonist, Abs 340nm, Autofluor 339)
COc1cc(C2Nc3cccc4cccc(c34)N2)cc(OC)c1O	Autofluor 339 3.2
O=C(CSc1nnc(NCc2ccccc2)s1)c1ccco1	none
CCOc1cc2c(C#N)c(N3CCCCC3)nc(N)c2c(N)n1	none (no result: NADH coupling, M1 agonist, M1 antagonist, Abs 340nm, Autofluor 339)
CC(C)Cc1nc2oc3c(NCC4CCCO4)ncnc3c2c2c1CCC2 (configuration not stated)	Autofluor 339 2.6 (no result: Htt clearance)
